In article PMC7862700, “An all-to-all approach to the identification of sequence-specific readers for epigenetic DNA modifications on cytosine”:

Experiments:
Test in all cases: DAPPL (digital affinity profiling via proximity ligation, sequencing); 10 mM Tris-HCl pH 7.5, 50 mM NaCl, 1 mM DTT, 4% glycerol, room temperature, 30 min; GST-TFs on glutathione beads, 16-mer random dsDNA library, 0.1% formaldehyde crosslink after washing; high values mean tight binding
FLI1 = molecular target: T1, FLI1 (Homo sapiens, UniProt Q01543 1-452); settings: protein: recombinant; tags: N-terminal GST; dsDNA, one strand shown
T1 sequence: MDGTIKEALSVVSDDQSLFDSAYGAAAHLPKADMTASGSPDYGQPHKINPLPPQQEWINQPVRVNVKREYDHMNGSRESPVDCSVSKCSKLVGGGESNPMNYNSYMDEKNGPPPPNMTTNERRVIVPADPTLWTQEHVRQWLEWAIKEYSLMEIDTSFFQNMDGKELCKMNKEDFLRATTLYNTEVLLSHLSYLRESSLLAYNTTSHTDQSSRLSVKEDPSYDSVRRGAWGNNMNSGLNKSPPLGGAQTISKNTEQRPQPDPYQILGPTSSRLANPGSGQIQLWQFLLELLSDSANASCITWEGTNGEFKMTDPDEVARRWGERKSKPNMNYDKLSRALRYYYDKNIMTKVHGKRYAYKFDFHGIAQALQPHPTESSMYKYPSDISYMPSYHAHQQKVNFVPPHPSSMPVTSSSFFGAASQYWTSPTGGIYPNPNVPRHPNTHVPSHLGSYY
Summary of the method: (§1)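 Binding signal is defined as a hexamer's read frequency for one factor over its frequency for the tag-only sample. To obtain reads, GST-fused human transcription factors were expressed in yeast, captured on glutathione beads, barcoded with DNA and pooled with that sample. Pools met 200 nmole of a 16-mer random double-stranded DNA library in Tris/NaCl/DTT/glycerol buffer for 30 min at room temperature before washing, 0.1% formaldehyde crosslinking, proximity ligation (BsaI/T4 ligase, 1 h, 37 °C), PCR and Illumina NextSeq500 sequencing.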

ELK1 = molecular target: T2, ELK1 (Homo sapiens, UniProt P19419 1-428); settings: protein: recombinant; tags: N-terminal GST; dsDNA, one strand shown
T2 sequence: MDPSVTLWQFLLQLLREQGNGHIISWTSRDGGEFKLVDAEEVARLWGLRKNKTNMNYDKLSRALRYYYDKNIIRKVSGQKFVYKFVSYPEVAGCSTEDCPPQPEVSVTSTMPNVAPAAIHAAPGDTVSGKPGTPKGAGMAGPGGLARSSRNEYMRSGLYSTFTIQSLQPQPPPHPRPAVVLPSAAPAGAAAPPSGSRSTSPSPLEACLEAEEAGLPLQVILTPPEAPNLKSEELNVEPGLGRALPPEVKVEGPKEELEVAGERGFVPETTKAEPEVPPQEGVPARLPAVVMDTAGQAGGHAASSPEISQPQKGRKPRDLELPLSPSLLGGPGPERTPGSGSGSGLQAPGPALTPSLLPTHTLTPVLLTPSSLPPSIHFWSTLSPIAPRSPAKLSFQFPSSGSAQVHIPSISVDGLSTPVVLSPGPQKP
Summary of the method: as §1

GABPA = molecular target: T3, GABPA (Homo sapiens, UniProt Q06546 1-454); settings: protein: recombinant; tags: N-terminal GST; dsDNA, one strand shown
T3 sequence: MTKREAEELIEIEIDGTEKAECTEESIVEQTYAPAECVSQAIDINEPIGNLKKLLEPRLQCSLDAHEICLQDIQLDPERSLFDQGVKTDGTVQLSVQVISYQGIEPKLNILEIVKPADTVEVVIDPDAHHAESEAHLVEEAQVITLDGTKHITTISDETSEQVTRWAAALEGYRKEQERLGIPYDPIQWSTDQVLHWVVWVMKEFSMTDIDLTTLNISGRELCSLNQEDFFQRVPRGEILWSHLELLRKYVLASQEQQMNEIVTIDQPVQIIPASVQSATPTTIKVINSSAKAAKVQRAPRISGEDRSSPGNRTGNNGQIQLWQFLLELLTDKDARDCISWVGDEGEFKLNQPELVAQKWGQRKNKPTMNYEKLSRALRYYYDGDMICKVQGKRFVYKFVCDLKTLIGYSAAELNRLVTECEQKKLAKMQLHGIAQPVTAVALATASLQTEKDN
Summary of the method: as §1

ERG = molecular target: T4, ERG (Homo sapiens, UniProt P11308 1-479); settings: protein: recombinant; tags: N-terminal GST; dsDNA, one strand shown
T4 sequence: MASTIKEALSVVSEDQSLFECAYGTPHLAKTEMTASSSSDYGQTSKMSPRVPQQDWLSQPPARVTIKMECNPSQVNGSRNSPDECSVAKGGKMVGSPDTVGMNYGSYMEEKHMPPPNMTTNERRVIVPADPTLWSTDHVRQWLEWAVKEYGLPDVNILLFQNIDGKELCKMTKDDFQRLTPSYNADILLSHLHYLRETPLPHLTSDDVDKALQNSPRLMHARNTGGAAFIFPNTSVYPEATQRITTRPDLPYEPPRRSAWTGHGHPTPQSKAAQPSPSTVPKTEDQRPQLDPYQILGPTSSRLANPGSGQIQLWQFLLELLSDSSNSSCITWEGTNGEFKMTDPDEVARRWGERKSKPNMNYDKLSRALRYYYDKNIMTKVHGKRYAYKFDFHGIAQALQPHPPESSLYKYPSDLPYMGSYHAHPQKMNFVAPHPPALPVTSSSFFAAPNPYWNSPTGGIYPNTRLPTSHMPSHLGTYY
Summary of the method: as §1

ELF1 = ELF1 (Homo sapiens, UniProt P32519 1-619); settings: protein: recombinant; tags: N-terminal GST; dsDNA, one strand shown
ELF1, sequence (P32519 whole entry): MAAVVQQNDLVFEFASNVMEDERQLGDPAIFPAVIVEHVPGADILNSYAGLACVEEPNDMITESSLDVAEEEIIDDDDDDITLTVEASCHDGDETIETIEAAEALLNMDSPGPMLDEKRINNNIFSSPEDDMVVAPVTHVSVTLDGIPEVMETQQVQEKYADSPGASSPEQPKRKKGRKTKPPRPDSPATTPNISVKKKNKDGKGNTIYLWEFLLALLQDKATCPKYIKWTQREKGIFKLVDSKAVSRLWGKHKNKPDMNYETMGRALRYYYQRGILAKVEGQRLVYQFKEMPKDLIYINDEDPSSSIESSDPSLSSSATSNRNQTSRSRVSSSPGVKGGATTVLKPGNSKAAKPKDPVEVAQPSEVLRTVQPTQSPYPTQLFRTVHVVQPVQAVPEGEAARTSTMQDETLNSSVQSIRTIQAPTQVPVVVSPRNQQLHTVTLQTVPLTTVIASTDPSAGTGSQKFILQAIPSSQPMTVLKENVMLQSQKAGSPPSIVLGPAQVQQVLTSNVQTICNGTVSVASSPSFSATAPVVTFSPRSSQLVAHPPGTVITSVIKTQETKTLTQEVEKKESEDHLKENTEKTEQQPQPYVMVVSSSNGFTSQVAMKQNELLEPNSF
Summary of the method: as §1

EHF = molecular target: T5, EHF (Homo sapiens, UniProt Q9NZC4 1-300); settings: protein: recombinant; tags: N-terminal GST; dsDNA, one strand shown
T5 sequence: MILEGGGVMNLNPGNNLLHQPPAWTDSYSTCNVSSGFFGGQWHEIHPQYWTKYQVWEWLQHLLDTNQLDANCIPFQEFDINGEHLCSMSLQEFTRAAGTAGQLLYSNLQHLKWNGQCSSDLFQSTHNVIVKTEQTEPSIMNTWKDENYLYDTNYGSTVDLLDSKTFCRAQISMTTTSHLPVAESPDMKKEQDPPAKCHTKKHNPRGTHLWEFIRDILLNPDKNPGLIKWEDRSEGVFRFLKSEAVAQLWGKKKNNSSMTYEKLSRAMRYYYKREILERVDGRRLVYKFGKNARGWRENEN
Summary of the method: as §1

SPI1 = SPI1 (Homo sapiens, UniProt P17947 1-270); settings: protein: recombinant; tags: N-terminal GST; dsDNA, one strand shown
Summary of the method: as §1

SPIB = SPIB (Homo sapiens, UniProt Q01892 1-262); settings: protein: recombinant; tags: N-terminal GST; dsDNA, one strand shown
SPIB, sequence (Q01892 whole entry): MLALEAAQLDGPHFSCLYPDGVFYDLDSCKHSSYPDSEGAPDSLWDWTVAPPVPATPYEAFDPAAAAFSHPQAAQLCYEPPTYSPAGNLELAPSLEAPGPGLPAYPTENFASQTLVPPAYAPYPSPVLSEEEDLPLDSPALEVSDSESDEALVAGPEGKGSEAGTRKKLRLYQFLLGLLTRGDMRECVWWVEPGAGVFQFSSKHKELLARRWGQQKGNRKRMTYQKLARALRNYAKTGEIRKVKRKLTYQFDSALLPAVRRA
Summary of the method: as §1

ELK3 = molecular target: T6, ELK3 (Homo sapiens, UniProt P41970 1-407); settings: protein: recombinant; tags: N-terminal GST; dsDNA, one strand shown
T6 sequence: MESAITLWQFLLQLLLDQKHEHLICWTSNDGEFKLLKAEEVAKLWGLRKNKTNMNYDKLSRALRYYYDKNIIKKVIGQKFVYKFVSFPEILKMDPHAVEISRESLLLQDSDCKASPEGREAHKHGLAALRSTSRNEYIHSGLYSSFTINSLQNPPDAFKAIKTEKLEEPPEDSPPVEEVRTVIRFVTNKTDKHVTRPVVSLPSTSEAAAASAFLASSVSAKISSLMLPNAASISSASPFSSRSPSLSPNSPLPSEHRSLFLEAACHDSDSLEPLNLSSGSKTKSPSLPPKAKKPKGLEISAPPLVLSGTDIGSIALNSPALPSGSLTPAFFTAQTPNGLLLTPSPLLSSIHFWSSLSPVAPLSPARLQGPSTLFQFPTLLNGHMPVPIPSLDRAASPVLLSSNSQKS
Summary of the method: as §1

FEV = molecular target: T7, FEV (Homo sapiens, UniProt Q99581 1-238); settings: protein: recombinant; tags: N-terminal GST; dsDNA, one strand shown
T7 sequence: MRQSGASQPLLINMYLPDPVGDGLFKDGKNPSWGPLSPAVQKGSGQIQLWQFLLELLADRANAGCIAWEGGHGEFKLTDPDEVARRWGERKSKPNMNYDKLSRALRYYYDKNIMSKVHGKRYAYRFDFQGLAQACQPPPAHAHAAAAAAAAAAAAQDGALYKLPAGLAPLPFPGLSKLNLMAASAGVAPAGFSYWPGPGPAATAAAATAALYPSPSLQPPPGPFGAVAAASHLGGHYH
Summary of the method: as §1

ETV5 = ETV5 (Homo sapiens, UniProt P41161 1-510); settings: protein: recombinant; tags: N-terminal GST; dsDNA, one strand shown
ETV5, sequence (P41161 whole entry): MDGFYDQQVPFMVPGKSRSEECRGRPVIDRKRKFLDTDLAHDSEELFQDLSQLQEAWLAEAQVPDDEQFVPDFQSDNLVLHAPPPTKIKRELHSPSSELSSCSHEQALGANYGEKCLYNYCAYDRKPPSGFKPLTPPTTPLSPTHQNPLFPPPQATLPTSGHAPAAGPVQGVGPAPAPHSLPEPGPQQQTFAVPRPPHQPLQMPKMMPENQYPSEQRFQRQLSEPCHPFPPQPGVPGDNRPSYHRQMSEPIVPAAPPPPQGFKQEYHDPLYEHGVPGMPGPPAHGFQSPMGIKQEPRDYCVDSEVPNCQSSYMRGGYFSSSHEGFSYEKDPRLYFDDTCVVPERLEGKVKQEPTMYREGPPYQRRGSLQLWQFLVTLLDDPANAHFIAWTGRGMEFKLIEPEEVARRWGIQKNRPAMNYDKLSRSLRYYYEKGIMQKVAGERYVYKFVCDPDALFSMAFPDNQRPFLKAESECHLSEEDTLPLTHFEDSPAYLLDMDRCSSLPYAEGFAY
Summary of the method: as §1

HSF1 = HSF1 (Homo sapiens, UniProt Q00613 1-529); settings: protein: recombinant; tags: N-terminal GST; chain copies: 3; dsDNA, one strand shown
HSF1, sequence (Q00613 whole entry): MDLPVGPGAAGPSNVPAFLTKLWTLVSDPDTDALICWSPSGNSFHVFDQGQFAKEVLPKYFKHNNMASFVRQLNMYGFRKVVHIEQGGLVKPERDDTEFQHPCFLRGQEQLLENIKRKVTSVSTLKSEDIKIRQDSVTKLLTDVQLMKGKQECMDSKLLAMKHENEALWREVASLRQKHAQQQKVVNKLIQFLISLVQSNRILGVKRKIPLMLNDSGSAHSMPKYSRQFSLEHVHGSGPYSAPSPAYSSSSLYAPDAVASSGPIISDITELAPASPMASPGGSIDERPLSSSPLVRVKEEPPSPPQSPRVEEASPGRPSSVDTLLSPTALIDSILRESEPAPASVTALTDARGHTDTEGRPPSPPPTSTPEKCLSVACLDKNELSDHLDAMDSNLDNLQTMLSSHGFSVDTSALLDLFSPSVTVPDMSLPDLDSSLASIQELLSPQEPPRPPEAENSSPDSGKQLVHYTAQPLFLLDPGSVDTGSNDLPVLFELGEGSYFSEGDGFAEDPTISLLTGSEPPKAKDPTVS
Summary of the method: as §1

SPIC = molecular target: T8, SPIC (Homo sapiens, UniProt Q8N5J4 1-248); settings: protein: recombinant; tags: N-terminal GST; dsDNA, one strand shown
T8 sequence: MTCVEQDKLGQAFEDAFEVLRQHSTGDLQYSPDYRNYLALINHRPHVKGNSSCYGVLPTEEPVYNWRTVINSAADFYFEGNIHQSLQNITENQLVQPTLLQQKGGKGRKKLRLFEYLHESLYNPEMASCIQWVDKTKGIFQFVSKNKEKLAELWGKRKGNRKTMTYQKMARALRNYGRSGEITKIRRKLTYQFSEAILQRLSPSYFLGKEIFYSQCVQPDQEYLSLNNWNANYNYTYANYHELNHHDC
Summary of the method: as §1

ELF4 = ELF4 (Homo sapiens, UniProt Q99607 1-663); settings: protein: recombinant; tags: N-terminal GST; dsDNA, one strand shown
ELF4, sequence (Q99607 whole entry): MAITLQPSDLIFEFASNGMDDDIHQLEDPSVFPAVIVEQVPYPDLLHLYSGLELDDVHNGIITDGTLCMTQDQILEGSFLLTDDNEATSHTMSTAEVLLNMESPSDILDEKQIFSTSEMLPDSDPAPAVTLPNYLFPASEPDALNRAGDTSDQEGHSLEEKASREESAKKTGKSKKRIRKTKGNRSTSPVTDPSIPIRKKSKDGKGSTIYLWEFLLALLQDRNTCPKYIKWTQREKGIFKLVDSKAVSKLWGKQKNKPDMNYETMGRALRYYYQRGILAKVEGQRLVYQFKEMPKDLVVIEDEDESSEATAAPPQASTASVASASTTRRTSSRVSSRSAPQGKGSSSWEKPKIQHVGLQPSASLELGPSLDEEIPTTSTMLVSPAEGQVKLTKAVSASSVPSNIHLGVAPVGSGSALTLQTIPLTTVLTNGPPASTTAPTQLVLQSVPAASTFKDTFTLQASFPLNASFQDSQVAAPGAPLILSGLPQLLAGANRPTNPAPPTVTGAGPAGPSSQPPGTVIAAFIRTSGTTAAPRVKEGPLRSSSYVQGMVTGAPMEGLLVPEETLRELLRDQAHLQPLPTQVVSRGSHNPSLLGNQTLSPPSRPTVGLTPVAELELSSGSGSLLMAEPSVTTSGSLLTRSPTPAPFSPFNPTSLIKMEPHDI
Summary of the method: as §1

ELK4 = molecular target: T9, ELK4 (Homo sapiens, UniProt P28324-2 1-405); settings: protein: recombinant; tags: N-terminal GST; dsDNA, one strand shown
T9 sequence: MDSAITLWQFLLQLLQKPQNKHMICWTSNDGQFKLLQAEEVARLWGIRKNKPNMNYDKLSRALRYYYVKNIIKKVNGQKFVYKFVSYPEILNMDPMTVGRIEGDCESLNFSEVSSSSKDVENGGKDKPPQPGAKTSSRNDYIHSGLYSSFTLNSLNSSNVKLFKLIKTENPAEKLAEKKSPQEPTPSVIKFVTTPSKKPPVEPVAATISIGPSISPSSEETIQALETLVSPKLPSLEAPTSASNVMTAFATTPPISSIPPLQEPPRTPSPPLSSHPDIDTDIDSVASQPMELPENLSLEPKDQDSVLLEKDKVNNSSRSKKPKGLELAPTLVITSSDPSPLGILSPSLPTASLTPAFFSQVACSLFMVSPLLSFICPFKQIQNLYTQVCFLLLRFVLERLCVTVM
Summary of the method: as §1

ETV2 = molecular target: T10, ETV2 (Homo sapiens, UniProt O00321 1-342); settings: protein: recombinant; tags: N-terminal GST; dsDNA, one strand shown
T10 sequence: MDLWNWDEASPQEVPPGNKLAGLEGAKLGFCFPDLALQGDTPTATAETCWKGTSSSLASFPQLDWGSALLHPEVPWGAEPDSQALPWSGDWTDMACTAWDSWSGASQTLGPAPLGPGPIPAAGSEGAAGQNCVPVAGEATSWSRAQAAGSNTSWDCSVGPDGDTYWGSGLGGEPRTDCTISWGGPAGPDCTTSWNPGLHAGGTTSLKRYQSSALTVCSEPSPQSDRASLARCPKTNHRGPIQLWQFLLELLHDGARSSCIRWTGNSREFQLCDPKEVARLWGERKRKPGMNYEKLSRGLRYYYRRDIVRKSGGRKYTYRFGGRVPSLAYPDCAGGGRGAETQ
Summary of the method: as §1

ELF3 = molecular target: T11, ELF3 (Homo sapiens, UniProt P78545 1-371); settings: protein: recombinant; tags: N-terminal GST; dsDNA, one strand shown
T11 sequence: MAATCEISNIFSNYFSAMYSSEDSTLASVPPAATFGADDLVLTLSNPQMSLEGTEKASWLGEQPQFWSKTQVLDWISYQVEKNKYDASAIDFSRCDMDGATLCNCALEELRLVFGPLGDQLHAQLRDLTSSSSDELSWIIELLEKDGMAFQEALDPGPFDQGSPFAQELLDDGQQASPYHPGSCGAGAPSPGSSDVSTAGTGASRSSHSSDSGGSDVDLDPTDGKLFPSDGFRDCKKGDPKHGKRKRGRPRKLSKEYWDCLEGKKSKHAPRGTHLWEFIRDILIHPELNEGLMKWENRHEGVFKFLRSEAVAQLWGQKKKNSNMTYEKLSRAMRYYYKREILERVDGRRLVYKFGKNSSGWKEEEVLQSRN
Summary of the method: as §1

CRX = CRX (Homo sapiens, UniProt O43186 1-299); settings: protein: recombinant; tags: N-terminal GST; dsDNA, one strand shown
CRX, sequence (O43186 whole entry): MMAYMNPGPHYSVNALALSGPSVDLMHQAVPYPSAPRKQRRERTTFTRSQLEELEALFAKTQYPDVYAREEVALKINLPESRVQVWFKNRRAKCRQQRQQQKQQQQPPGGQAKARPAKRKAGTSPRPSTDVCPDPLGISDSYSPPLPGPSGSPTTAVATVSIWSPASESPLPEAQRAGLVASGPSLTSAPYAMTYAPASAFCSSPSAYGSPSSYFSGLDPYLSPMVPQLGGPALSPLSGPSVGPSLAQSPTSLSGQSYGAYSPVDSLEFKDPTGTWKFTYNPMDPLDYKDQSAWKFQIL
Summary of the method: as §1

ETV1 = ETV1 (Homo sapiens, UniProt P50549 1-477); settings: protein: recombinant; tags: N-terminal GST; dsDNA, one strand shown
ETV1, sequence (P50549 whole entry): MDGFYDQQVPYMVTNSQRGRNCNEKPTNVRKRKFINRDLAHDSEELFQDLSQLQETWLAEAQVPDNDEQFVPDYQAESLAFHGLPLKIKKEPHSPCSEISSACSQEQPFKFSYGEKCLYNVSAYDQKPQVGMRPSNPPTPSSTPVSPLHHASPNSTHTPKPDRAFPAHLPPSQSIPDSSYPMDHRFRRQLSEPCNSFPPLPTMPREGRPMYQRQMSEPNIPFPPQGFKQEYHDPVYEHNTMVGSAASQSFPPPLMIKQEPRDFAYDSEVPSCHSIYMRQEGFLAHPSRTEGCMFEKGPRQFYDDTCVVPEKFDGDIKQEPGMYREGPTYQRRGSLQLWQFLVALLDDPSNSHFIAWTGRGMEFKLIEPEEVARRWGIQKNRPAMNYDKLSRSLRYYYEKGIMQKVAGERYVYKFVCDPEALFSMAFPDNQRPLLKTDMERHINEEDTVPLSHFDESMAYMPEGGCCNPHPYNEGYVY
Summary of the method: as §1

CTTTGC
binding signal (FLI1): 1.4 fold enrichment (6-mer frequency, TF over GST control)
binding signal (ELK1): 1.29 fold enrichment (6-mer frequency, TF over GST control)
binding signal (GABPA): 1.39 fold enrichment (6-mer frequency, TF over GST control)
binding signal (ERG): 1.46 fold enrichment (6-mer frequency, TF over GST control)
binding signal (ELF1): 1.32 fold enrichment (6-mer frequency, TF over GST control)
binding signal (EHF): 1.32 fold enrichment (6-mer frequency, TF over GST control)
binding signal (SPI1): 1.21 fold enrichment (6-mer frequency, TF over GST control)
binding signal (SPIB): 1.32 fold enrichment (6-mer frequency, TF over GST control)
binding signal (ELK3): 1.33 fold enrichment (6-mer frequency, TF over GST control)
binding signal (FEV): 1.19 fold enrichment (6-mer frequency, TF over GST control)
binding signal (ETV5): 1.32 fold enrichment (6-mer frequency, TF over GST control)
binding signal (HSF1): 1.25 fold enrichment (6-mer frequency, TF over GST control)
binding signal (SPIC): 1.45 fold enrichment (6-mer frequency, TF over GST control)
binding signal (ELF4): 1.36 fold enrichment (6-mer frequency, TF over GST control)
binding signal (ELK4): 1.32 fold enrichment (6-mer frequency, TF over GST control)
binding signal (ETV2): 1.4 fold enrichment (6-mer frequency, TF over GST control)
binding signal (ELF3): 1.46 fold enrichment (6-mer frequency, TF over GST control)
binding signal (CRX): 1.33 fold enrichment (6-mer frequency, TF over GST control)
binding signal (ETV1): 1.35 fold enrichment (6-mer frequency, TF over GST control)
